Test results: PubChem BioAssay (Tox21)
Results filed as inconclusive are left out. Entries that show only a call come without a potency. Some compounds were tested as several samples or in several runs, with calls that do not always agree. Active and inactive are the calls of the source. Unless noted, the call rests on the fitted dose curve; in most records, active means well fitted curve in the direction sought with a large enough effect in the repeat runs; inconclusive means weak or mixed curves; inactive means no such curve, though single readings can be large; an effect the other way counts as inactive or inconclusive.

What was measured:
[1] = qHTS assay to identify small molecule antagonists of the thyroid receptor (TR) signaling pathway - cell viability counter screen (AID 743064); further: nearly all actives have a fitted effect of over 50% in size; further: potency means the concentration at half of the fitted maximal effect
In short: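 In-well cytotoxicity read by CellTiter-Fluor (30 min, 37 C) following 23.5 h exposure of GH3 cells bearing a TRE-luciferase sensor. Compounds were added alongside 1 nM (final) T3 to drive TR transactivation.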

[2] = system: thyroid hormone receptor (rat, GH3 cells); assay: qHTS assay to identify small molecule agonists of the thyroid receptor (TR) signaling pathway (AID 743066; calls by dose curve)
[3] = qHTS assay to identify small molecule antagonists of the estrogen receptor alpha (ER-alpha) signaling pathway - cell viability counter screen (AID 743074; calls by dose curve;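 further: HEK293 cells carrying ER-alpha-UAS-bla reporter stimulated with 17beta-estradiol; nearly all actives have a fitted effect of over 45% in size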)
[4] = qHTS assay to identify small molecule antagonists of the estrogen receptor alpha (ER-alpha) signaling pathway using the BG1 cell line - cell viability counter screen (AID 743081);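 further: compound given together with 17beta-estradiol as the ER stimulus; series mostly up to about 70 µM; nearly all actives have a fitted effect of over 45% in size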
[5] = target: Aromatase (Homo sapiens) (UniProt P11511); assay: qHTS assay to identify aromatase inhibitors (AID 743083); further: series mostly up to about 70 µM; nearly all actives have a fitted effect of over 55% in size
Aromatase (Homo sapiens), sequence (P11511 whole entry, looked up): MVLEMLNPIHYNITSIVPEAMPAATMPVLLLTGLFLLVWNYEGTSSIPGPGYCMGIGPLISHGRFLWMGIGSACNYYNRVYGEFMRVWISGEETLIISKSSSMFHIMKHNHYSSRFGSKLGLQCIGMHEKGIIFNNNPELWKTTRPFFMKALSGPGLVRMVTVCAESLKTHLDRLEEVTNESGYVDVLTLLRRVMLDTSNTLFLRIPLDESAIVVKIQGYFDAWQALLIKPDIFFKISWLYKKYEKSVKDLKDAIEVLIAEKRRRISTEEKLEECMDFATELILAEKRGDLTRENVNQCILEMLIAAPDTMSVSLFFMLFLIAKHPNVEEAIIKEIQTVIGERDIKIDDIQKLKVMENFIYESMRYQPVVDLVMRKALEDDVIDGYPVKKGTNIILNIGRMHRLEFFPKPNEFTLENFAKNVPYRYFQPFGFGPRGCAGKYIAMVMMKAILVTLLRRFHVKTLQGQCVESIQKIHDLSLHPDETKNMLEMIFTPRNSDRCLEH

[6] = qHTS assay to identify aromatase inhibitors - cell viability counter screen (AID 743084);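 further: cells stimulated with testosterone during compound exposure; nearly all actives have a fitted effect of over 55% in size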
[7] = target: Aryl hydrocarbon receptor (Homo sapiens) (UniProt P35869); assay: qHTS assay to identify small molecule that activate the aryl hydrocarbon receptor (AhR) signaling pathway (AID 743085);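 further: HG2L7.5c1 human HepG2 liver cells with stably integrated DRE-driven firefly reporter; series mostly up to about 70 µM; nearly all actives have a fitted effect of over 15% in size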
Aryl hydrocarbon receptor (Homo sapiens), sequence (P35869 whole entry, looked up): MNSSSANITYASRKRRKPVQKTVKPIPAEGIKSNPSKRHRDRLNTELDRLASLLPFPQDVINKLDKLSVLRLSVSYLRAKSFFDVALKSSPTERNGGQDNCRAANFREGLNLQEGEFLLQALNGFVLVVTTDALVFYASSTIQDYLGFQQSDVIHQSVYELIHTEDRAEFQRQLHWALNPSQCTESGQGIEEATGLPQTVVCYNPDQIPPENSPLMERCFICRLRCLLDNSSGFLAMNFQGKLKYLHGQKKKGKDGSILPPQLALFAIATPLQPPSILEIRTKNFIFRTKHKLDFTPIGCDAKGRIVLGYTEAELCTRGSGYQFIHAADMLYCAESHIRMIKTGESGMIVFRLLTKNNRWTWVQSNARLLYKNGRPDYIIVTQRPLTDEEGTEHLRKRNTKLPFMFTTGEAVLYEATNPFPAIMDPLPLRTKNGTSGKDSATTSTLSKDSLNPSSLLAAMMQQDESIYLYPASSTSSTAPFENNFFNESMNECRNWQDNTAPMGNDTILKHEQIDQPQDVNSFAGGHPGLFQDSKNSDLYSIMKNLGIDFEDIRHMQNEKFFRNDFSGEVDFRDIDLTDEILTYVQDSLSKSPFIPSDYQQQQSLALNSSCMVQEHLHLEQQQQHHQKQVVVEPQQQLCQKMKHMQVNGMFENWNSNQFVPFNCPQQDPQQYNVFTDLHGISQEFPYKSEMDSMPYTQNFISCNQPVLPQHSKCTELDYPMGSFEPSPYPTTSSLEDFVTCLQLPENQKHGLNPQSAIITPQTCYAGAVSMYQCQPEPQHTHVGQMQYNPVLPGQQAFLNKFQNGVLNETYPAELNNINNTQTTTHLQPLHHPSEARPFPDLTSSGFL
In short: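 Luminescence (ONE-Glo) from a dioxin-responsive-element luciferase reporter in HG2L7.5c1 HepG2 cells after 24 hr compound exposure at 37C; viability measured by CellTiter-Fluor fluorescence beforehand.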

[8] = qHTS assay to identify small molecule that activate the aryl hydrocarbon receptor (AhR) signaling pathway - cell viability counter screen (AID 743086);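 further: HepG2 liver cells carrying the AhR DRE luciferase reporter; series mostly up to about 70 µM; nearly all actives have a fitted effect of over 45% in size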
In short: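 Cytotoxicity counter screen: CellTiter-Fluor signal (30 min, 37 C) in 4000 HepG2 cells/well carrying the DRE-luciferase reporter, following 24 h compound exposure at 37 C.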

[9] = target: Peroxisome proliferator-activated receptor gamma (Homo sapiens) (UniProt P37231); assay: qHTS assay to identify small molecule agonists of the peroxisome proliferator-activated receptor gamma (PPARg) signaling pathway (AID 743094; active means well fitted activation curve with a large enough effect in the signal ratio in the repeat runs, not every such curve was filed as active; the % refers to the signal ratio)
Peroxisome proliferator-activated receptor gamma (Homo sapiens), sequence (P37231 whole entry, looked up): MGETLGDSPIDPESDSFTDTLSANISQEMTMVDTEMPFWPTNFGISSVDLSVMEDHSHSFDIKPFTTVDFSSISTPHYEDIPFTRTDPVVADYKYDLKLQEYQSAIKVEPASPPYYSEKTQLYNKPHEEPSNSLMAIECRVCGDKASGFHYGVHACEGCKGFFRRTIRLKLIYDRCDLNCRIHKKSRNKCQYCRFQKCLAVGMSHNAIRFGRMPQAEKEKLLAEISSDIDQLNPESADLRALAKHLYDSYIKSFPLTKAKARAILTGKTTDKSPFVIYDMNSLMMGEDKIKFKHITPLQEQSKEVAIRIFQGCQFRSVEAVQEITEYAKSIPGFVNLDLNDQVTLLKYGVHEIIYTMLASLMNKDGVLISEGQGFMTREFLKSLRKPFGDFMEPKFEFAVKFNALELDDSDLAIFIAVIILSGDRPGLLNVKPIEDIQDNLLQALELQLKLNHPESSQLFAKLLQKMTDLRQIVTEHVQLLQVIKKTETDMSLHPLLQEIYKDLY
In short: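 HEK293H PPARg-bla cells, 5 h settle at 37C/5% CO2; compound (DMSO) 17 h, 37C; B/G FRET substrate 1 h RT; fluorescence intensity read-out. qHTS format.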

[10] = qHTS assay to identify small molecule antagonists of the peroxisome proliferator-activated receptor gamma (PPARg) signaling pathway - cell viability counter screen (AID 743194); further: nearly all actives have a fitted effect of over 55% in size
In short: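 Viability was measured as CellTiter-Glo luminescence in GeneBLAzer PPARg UAS-bla HEK293H cells. These cells had been exposed 17 h at 37 C to compounds together with rosiglitazone at 50 nM final, with the beta-lactamase readout taken in the same wells.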

[11] = qHTS assay for small molecule activators of the heat shock response signaling pathway - cell viability counter screen (AID 743209); further: nearly all actives have a fitted effect of over 50% in size
In short: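 HSE-bla HeLa; 1500 cells/well; overnight 37 C, 5% CO2; compound 5 h 37 C; LiveBLAzer B/G substrate 2.5 h RT; CellTiter-Glo 30 min RT; luminescence.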

[12] = qHTS assay for small molecule activators of the heat shock response signaling pathway (AID 743210; active means well fitted activation curve with a large enough effect in the signal ratio in the repeat runs, with a control signal flat, not every such curve was filed as active; the % refers to the signal ratio; further: series mostly up to about 63 µM)
In short: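 Compound exposure lasted 5 h at 37 C in HeLa cells carrying a heat-shock-element-driven beta-lactamase reporter. Read-out: fluorescence intensity after 2.5 h room-temperature loading with LiveBLAzer B/G FRET substrate.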

[13] = qHTS assay to identify small molecule agonists of the peroxisome proliferator-activated receptor delta (PPARd) signaling pathway - cell viability counter screen (AID 743211); further: nearly all actives have a fitted effect of over 55% in size
In short: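 Viability was measured as CellTiter-Glo luminescence (30 min, room temperature) in the same wells as the beta-lactamase readout. GeneBLAzer PPARd UAS-bla HEK293H cells received compound after 5 h plating and were incubated 17 h at 37 C.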

[14] = target: Estrogen receptor (Homo sapiens) (UniProt P03372); assay: qHTS assay to identify small molecule antagonists of the estrogen receptor alpha (ER-alpha) signaling pathway (AID 743069; active means well fitted curve in the direction sought with a large enough effect in the signal ratio in the repeat runs, not every such curve was filed as active; the % refers to the signal ratio)
Estrogen receptor (Homo sapiens), sequence (P03372 whole entry, looked up): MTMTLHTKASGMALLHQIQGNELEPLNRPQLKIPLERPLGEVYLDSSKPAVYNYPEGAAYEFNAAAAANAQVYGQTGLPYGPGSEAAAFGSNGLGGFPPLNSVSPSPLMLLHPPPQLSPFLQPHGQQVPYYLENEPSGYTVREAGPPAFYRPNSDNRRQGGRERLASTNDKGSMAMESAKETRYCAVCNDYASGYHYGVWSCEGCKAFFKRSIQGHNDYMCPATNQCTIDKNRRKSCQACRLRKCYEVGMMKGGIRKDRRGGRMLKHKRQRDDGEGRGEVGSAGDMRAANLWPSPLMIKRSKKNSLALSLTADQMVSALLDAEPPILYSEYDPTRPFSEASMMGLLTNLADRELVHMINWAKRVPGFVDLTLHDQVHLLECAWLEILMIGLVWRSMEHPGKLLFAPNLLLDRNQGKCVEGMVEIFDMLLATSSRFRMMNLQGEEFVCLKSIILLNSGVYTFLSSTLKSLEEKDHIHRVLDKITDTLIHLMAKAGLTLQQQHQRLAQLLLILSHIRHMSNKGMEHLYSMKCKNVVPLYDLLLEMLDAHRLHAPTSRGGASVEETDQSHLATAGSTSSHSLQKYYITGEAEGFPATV
In short: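 Antagonist mode: compounds in DMSO were co-added with 17beta-estradiol to ER-alpha-bla HEK293 cells (2% charcoal-stripped serum) and left 18 h at 37C. Reporter inhibition was measured as FRET fluorescence after 2 h LiveBLAzer substrate at room temperature.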

[15] = target: Estrogen receptor (Homo sapiens) (UniProt P03372); assay: qHTS assay to identify small molecule agonists of the estrogen receptor alpha (ER-alpha) signaling pathway (AID 743075; calls by dose curve;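 further: HEK293 GripTite cells with ER-alpha and UAS-driven beta-lactamase reporter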)
[16] = target: Estrogen receptor (Homo sapiens) (UniProt P03372); assay: qHTS assay to identify small molecule agonists of the estrogen receptor alpha (ER-alpha) signaling pathway using the BG1 cell line (AID 743079); further: nearly all actives have a fitted effect of over 20% in size; further: potency means the concentration at half of the fitted maximal effect
[17] = qHTS assay to identify small molecule antagonists of the estrogen receptor alpha (ER-alpha) signaling pathway using the BG1 cell line (AID 743080; calls by dose curve;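 further: BG1 cells stimulated with 17beta-estradiol alongside compound; series mostly up to about 70 µM; nearly all actives have a fitted effect of over 25% in size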)
In short: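 BG1-Luc-4E2 cells (endogenous full-length ER-alpha, 4xERE luciferase) hormone-starved 5 days in charcoal-stripped FBS, plated 4,000/well for 24 h, then compound plus 17beta-estradiol for 21.5 h at 37 C; ONE-Glo luminescence read.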

SMILES	Potency [1]	Potency [2]	Potency [3]	Potency [4]	Potency [5]	Potency [6]	Potency [7]	Potency [8]	Potency [9]	Potency [10]	Potency [11]	outcome [12]	Potency [13]	Potency [14]	Potency [15]	Potency [16]	Potency [17]
SC1CCCCC1	inactive	inactive	inactive	inactive	inactive	inactive	inactive	inactive	inactive	inactive	inactive	inactive	inactive	–	–	–	–
CCC[C@@H]1C[C@@H](C(=O)N[C@@H]([C@H]2O[C@H](SC)[C@H](OP(=O)(O)O)[C@@H](O)[C@H]2O)[C@H](C)Cl)N(C)C1	inactive	inactive	inactive	inactive	inactive	inactive	inactive	inactive	inactive	–	–	–	–	inactive	inactive	inactive	inactive
O=S(=O)(O)CC(S)CS (centres undefined)	inactive	inactive	inactive	inactive	inactive	inactive	inactive	inactive	inactive	–	–	–	–	–	–	–	–
CC(C)(COP(=O)(O)OP(=O)(O)OC[C@H]1O[C@@H](n2cnc3c(N)ncnc32)[C@H](O)[C@@H]1OP(=O)(O)O)C(O)C(=O)NCCC(=O)NCCS (some centres undefined)	inactive	inactive	inactive	inactive	inactive	inactive	–	inactive	inactive	–	–	–	–	inactive	inactive	26.6 µM (active)	inactive
NC(N)=NCC1COC2(CCCCC2)O1 (centres undefined)	inactive	inactive	inactive	inactive	inactive	inactive	inactive	inactive	inactive	–	–	–	–	–	–	–	–
CC(C)(O/N=C(\C(=O)N[C@@H]1C(=O)N2C(C(=O)[O-])=C(C[n+]3ccccc3)CS[C@H]12)c1csc(N)n1)C(=O)O	inactive	inactive	–	inactive	inactive	inactive	–	inactive	inactive	–	–	–	–	inactive	inactive	inactive	inactive
NCCO/C=C/[C@H](N)C(=O)O	inactive	inactive	inactive	inactive	inactive	inactive	inactive	inactive	inactive	–	–	–	–	inactive	inactive	26.6 µM (active)	inactive
COc1ccc(/C=C/C(=O)O)cc1	inactive	inactive	inactive	inactive	inactive	inactive	inactive	inactive	inactive	–	–	–	–	inactive	inactive	inactive	inactive
CC1(C)S[C@@H]2[C@H](NC(=O)[C@H](N)c3ccc(O)cc3)C(=O)N2[C@H]1C(=O)O	inactive	inactive	inactive	inactive	inactive	inactive	inactive	inactive	–	–	–	–	–	–	–	–	–
CC(=O)N[C@@H](C=O)[C@H](O)[C@H](O)[C@@H](O)CO	inactive	inactive	inactive	inactive	inactive	inactive	inactive	inactive	inactive	–	–	–	–	inactive	inactive	inactive	inactive
COc1c(O)cc2c(c1O)[C@@H]1O[C@H](CO)[C@@H](O)[C@H](O)[C@H]1OC2=O	inactive	inactive	–	inactive	inactive	inactive	inactive	inactive	inactive	–	–	–	–	inactive	inactive	inactive	inactive
O=P(O)(O)OP(=O)(O)OP(=O)(O)O	inactive	inactive	inactive	inactive	inactive	inactive	inactive	inactive	inactive	–	–	–	–	inactive	inactive	inactive	inactive
CCCCCCCCCCCCCC(=O)OCC(COP(=O)([O-])OCC[N+](C)(C)C)OC(=O)CCCCCCCCCCCCC (centres undefined)	inactive	inactive	inactive	–	inactive	inactive	inactive	inactive	inactive	–	–	–	–	inactive	inactive	inactive	inactive
NC(=O)c1cc[n+](CC2=C(C(=O)O)N3C(=O)[C@@H](NC(=O)C(c4ccccc4)S(=O)(=O)[O-])[C@H]3SC2)cc1 (some centres undefined)	inactive	inactive	inactive	inactive	inactive	inactive	inactive	inactive	inactive	–	–	–	–	–	–	–	–
CC[C@@H](C)[C@H](N)C(=O)O	inactive	inactive	inactive	inactive	inactive	inactive	inactive	inactive	inactive	–	–	–	–	inactive	inactive	26.6 µM (active)	inactive
CC/C=C\C/C=C\C/C=C\C/C=C\C/C=C\C/C=C\CCC(=O)O	inactive	inactive	inactive	inactive	inactive	inactive	inactive	inactive	inactive	–	–	–	–	inactive	inactive	inactive	inactive
CC(C)c1ncc([N+](=O)[O-])n1C	inactive	inactive	inactive	inactive	inactive	inactive	inactive	inactive	inactive	–	–	–	–	–	–	–	–
CC(C)[N+]1(C)[C@@H]2CC[C@H]1CC(OC(=O)C(CO)c1ccccc1)C2 (some centres undefined)	inactive	inactive	inactive	inactive	–	inactive	–	inactive	inactive	–	–	–	–	inactive	inactive	26.6 µM (active) and inactive	inactive
O=P(O)(O)C(O)(Cn1ccnc1)P(=O)(O)O	inactive	inactive	inactive	inactive	inactive	inactive	inactive	inactive	inactive	–	–	–	–	inactive	inactive	inactive	inactive
CC(C)COC(=O)OCN1C(=O)CN(CCN2CC(=O)N(COC(=O)OCC(C)C)C(=O)C2)CC1=O	inactive	inactive	inactive	inactive	inactive	inactive	inactive	inactive	inactive	–	–	–	–	inactive	inactive	inactive	inactive
CCN(CC)CCn1c(=O)c(Cc2ccc(OC)cc2)nc2ccccc21	26.6 µM (active)	inactive	inactive	inactive	inactive	inactive	inactive	inactive	inactive	–	–	–	–	inactive	inactive	inactive	–
Cc1onc(-c2c(F)cccc2Cl)c1C(=O)N[C@@H]1C(=O)N2[C@@H]1SC(C)(C)[C@@H]2C(=O)O	inactive	inactive	inactive	inactive	inactive	inactive	inactive	inactive	inactive	–	–	–	–	–	–	–	–
CCN(CC)CCOC[C@H]1O[C@@H](O)[C@H](OCCN(CC)CC)[C@@H](O)[C@@H]1O	inactive	inactive	inactive	inactive	inactive	inactive	inactive	inactive	inactive	–	–	–	–	inactive	inactive	inactive	–
CO/N=C(\C(=O)N[C@@H]1C(=O)N2C(C(=O)O)=C(C[N+]3(C)CCCC3)CS[C@H]12)c1csc(N)n1	inactive	inactive	inactive	inactive	inactive	inactive	inactive	inactive	inactive	–	–	–	–	inactive	inactive	inactive	–
N#Cc1c(N(CC(=O)O)CC(=O)O)sc(C(=O)O)c1CC(=O)O	inactive	inactive	inactive	inactive	inactive	inactive	inactive	inactive	inactive	–	–	–	–	inactive	inactive	–	inactive
